Drawing on PubChem BioAssay (NCI), this text covers growth for 40 compounds.

The panel holds about 83,000 compounds, 20% with a hit somewhere; the sample as a whole holds those more often.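 Each cell line was grown in a 96-well plate and treated with one concentration of compound for 48 hours. Values below 10 were considered active.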 Calls of active or inactive are those of the source.

This experiment concerns HL-60(TB) leukemia. As to the kind of experiment: NCI-60 one-dose screen, 48 h (100 = growth as untreated, 0 = no growth, -100 = all killed). Conditions: 10 µM unless noted.
In the case of `C#CC[C@@H]1C[C@]2(C)[C@H]3CC=C4[C@H]5[C@@H](C)[C@H](C)CC[C@]5(C(=O)NCCCCCCCCN)CC[C@@]4(C)[C@]3(C)CC[C@H]2C(C)(C)[C@H]1OC(C)=O`, the growth is -15.1% (active).

Consider `Cc1ccc(OC(=O)c2ccccc2)cc1`, for which the growth is 103% (inactive).

Consider `COc1ccc(C2=NN(C=O)C(c3ccc(Oc4nc5c(c(=O)n(C)c(=O)n5C)n4C)c(OC)c3)C2)cc1` (stereo not given), for which the growth is 90.3% (inactive).

As for `CCOC(=O)CC1CSC(Nc2ccccc2)=N1` (stereo not given), the growth was 102% (inactive).

As to `O=C1c2ccc3c4c(ccc(c24)C(=O)N1CCCNCc1ccccc1Cl)C(=O)N(CCCNCc1ccccc1Cl)C3=O`, the growth was -55.9% (active).

For the compound `Nc1n[nH]c2cccc(C#Cc3cccc(C(=O)Nc4cccc(C(F)(F)F)c4)c3)c12`, the growth was 30.4% (inactive).

Turning to `COc1ccc2c(c1)C(C)Cc1c(Cl)nc(C)nc1N2C` (stereo not given), the growth is 11.3% (inactive).

Regarding `COc1cccc(/C=C2\SC(=Nc3ccc(NC(C)=O)cc3)NC2=O)c1OC`, the growth was 101% (inactive).

As for `COc1cc(OC)c(/C=C/S(=O)(=O)Cc2cnc(OC)c(N)c2)c(OC)c1`, the growth was -39.5% (active).

Take `Cc1n(Cc2ccc3ccccc3c2)c(Cl)c(Cl)[n+]1Cc1ccc2ccccc2c1`: the growth was -34.6% (active).

On to `COc1ccc(C2CC(c3ccc(Nc4nc(Nc5ccc(F)cc5)nc(Nc5ccc(F)cc5)n4)cc3)=NN2C(C)=O)cc1` (stereo not given), for which the growth is 17.1% (inactive).

Turning to `Cc1cc2nc(C(Cl)Cl)nc(-c3ccccc3)n2n1`, the growth is -14.1% (active).

As for `COc1ccc(NS(=O)(=O)c2ccc(C)cc2)c([N+](=O)[O-])c1`, the growth was 90.7% (inactive).

For `CCN(CC)CCOc1ccc(/C(=C(\C)c2ccc(F)c(OC)c2)c2ccc(Cl)cc2)cc1`, the growth was -27.9% (active).

For the compound `CN1CCN(CCCNC(=O)c2c3c(n4ccccc24)C(=O)c2ncccc2C3=O)CC1`, the growth was -25.4% (active).

On to `COc1cccc(-c2nc3sccn3c2-c2ccnc(NCCCNS(=O)(=O)c3ccc(Cl)cc3)c2)c1`, for which the growth is 27.4% (inactive).

As for `Nc1nc(Cl)cc(NCc2ccc(CNc3cc(Cl)nc(N)n3)cc2)n1`, the growth is 78.7% (inactive).

With `CC(C)(C)CC(C)(C)Nc1c(-c2ccc(C(F)(F)F)cc2)nc2cnccn12`, the growth was 79.4% (inactive).

Consider `COc1cc(-c2csc(NC(=O)c3cc(C(F)(F)F)cc(C(F)(F)F)c3)n2)cc(OC)c1OC`, for which the growth is 29.6% (inactive).

On to `Cc1c(NCc2nnc3n(Cc4ccccc4)c(=O)c4c5c(sc4n23)CCCC5)c(=O)n(-c2ccccc2)n1C`, for which the growth is 80% (inactive).

As to `CCN(CC)CCOc1ccc(Nc2ncc3cc(-c4ccc(O)cc4)c(=O)n(C)c3n2)cc1`, the growth is 40.2% (inactive).

`COc1ccc(C2CC(=O)c3c(O)c(OC)c(OC)c(OC)c3O2)cc1O` (stereo not given): the growth is -4.32% (active).

With `CCN(CC)CC(=O)Nc1c(C)ccc(N)c1C`, the growth was 74.2% (inactive).

Turning to `O=c1oc2ccc(Cl)cc2c(=O)n1-c1ccc(F)cc1F`, the growth was -28.8% (active).

For `O=C(NC1CCCCC1)OCc1c(COC(=O)NC2CCCCC2)c(-c2ccc(Cl)c(Cl)c2)n2c1CCC2`, the growth was -35.6% (active).

Consider `COc1ccc(-c2ccc(-c3ccc(C(=N)N)cn3)s2)cc1OC`, for which the growth is 94.9% (inactive).

On to `CCCCCCCCCCCCC[N+](C)(C)Cc1ccccc1`, for which the growth is -56.7% (active).

For `O=C(CSc1nnc(-c2cc(-c3ccccc3)nc3ccccc23)n1-c1ccccc1)Nc1ccc(C(=O)/C=C/c2ccc(Cl)cc2)cc1`, the growth is 89% (inactive).

As to `C/C(=C(/c1ccccc1)c1ccc(OCC(O)CN2CCOCC2)cc1)c1ccccc1` (stereo not given), the growth is 60.7% (inactive).

Regarding `O=C(/C=C/c1cc([N+](=O)[O-])ccc1Cl)c1ccccc1`, the growth was 61.7% (inactive).

As to `CCN1CCN(c2cc(C)nc(NCc3cc(Nc4ccnc5cc(Cl)ccc45)ccc3F)n2)CC1`, the growth was 95.7% (inactive).

For the compound `COc1ccc2c(c1)CC=C1[C@@H]2CC[C@]2(C)C(=O)/C(=N/O)C[C@@H]12`, the growth was 53.4% (inactive).

Take `NS(=O)(=O)c1ccc(CCN2C(=O)/C(=C\c3ccc(Cl)cc3)C=C2c2ccc(Oc3ccccc3)cc2)cc1`: the growth is 83.7% (inactive).

On to `NC(=S)N/N=C/c1ccc(Cl)s1`, for which the growth was 102% (inactive).

As for `O=[n+]1c2ccccc2n([O-])c2cc(Cl)ccc21`, the growth was -0.993% (active).

Regarding `O=C1C(Cl)C(c2ccccc2Cl)N1n1cnnc1` (stereo not given), the growth was 109% (inactive).

As to `Cc1ccc2c(c1)O/C(=C\c1cccc(OCC(=O)c3ccccc3)c1)C2=O`, the growth was 12.1% (inactive).

With `COc1ccc(-c2conc2-c2ccccc2)cc1`, the growth is 15.1% (inactive).

On to `CCN1C(=O)/C(=C/C(=O)OC)S/C1=N\NC(=O)c1cc2ccc1/C=C\c1ccc(cc1)/C=C\2`, for which the growth was 88.4% (inactive).

As for `Cc1nc2oc3ccccc3c(=O)c2cc1C(=O)NCc1ccccc1`, the growth is 69.5% (inactive).
